Measurements as given in PubChem BioAssay AID1508623 (National Center for Advancing Translational Sciences (NCATS), 2021).
Among all 48,000 compounds or so, about 450 (0.94%) were called active. About 19% were inconclusive and are not listed. Shown is part of a subset that was picked to be rich in actives. Unmarked numbers belong to inactive results. Calls follow the shape of the dose curve; as a rule, active = well fitted inhibition curve with a large enough effect; inconclusive = small, poorly fitted or top-dose-only effect; inactive = no such curve, though single readings can be large or run the other way.

Assay: Primary qHTS for Identification of Small Molecule Inhibitors of Huntingtin Promoter Activity; also: nearly all actives have a fitted effect of over 50% in size
Conditions: HEK293 HTT promoter firefly luciferase reporter (activity 0% = vehicle and -100% = no light), 24 h; series mostly up to 57.5 µM; activity change, negative = inhibition: at the top concentration
Excerpt: Assay Provider: Russell L. Margolis M.D.
Department Neurology, Johns Hopkins University School of Medicine, Baltimore, MD
Huntington's Disease (HD) is a neurodegenerative disorder caused by a CAG repeat expansion in exon 1 of huntingtin (HTT). While there are currently no disease-modifying treatments for HD, recent efforts have focused on development of nucleotide-based therapeutics to lower HTT expression. As an alternative to siRNA or oligonucleotide methods, we hypothesized that suppression of HTT expression might be accomplished by small molecules that either (1) directly decrease HTT expression by suppressing HTT promoter activity or (2) indirectly decrease HTT expression by increasing the promoter activity of HTT-AS, the gene antisense to HTT that appears to inhibit expression of HTT.
We developed and employed a high throughput screen for modifiers of HTT and HTT-AS promoter activity using luminescent reporter HEK293 cells; of the 52,041 compounds tested, we identified 898 replicable hits. We used a rigorous stepwise approach to assess compound toxicity and the capacity of the compounds to specifically lower huntingtin protein in 5 different cell lines, including HEK293 cells, HD lymphoblastoid cells, mouse primary neurons, HD iPSCs differentiated into cortical-like neurons, and HD hESCs. We found no compounds which were able to lower huntingtin without lowering cell viability in all assays, though the potential efficacy of a few compounds at non-toxic doses could not be excluded.
SEQUENCE No. (1, 2, 3, etc.); […] (e.g., Cells, Incubation, Reagent, etc.); VALUE and DESCRIPTION.
1; Reagent; 4 uL; 2,500 Hek293 luciferase reporter cells per wells
3; Compound; 23 nL; Control inhibitor / compound library
5; Reagent; 2.5 uL; Firefly Luc reagent; Dual-Glo Luciferase Reporter Assay System (Promega)
6; Time; 10 min; room temperature incubation
7; Detection; Luminescence; FLuc
NOTES (numbers refer to sequence above)
1; High-throughput screening, measuring luminescence from a Hek293 luciferase reporter, was performed in 1,536 well white-walled tissue-culture treated plates. 2,500 cells were plated in 4 µL of Opti-MEM per well using a Multidrop Combi Reagent Dispenser (ThermoFisher).
2; Assay plates were cultured for 24 hours.
3; Control inhibitor (PTC124; final concentration of 50 uM) and compound library (at final concentrations of 460 nM - 57.5 uM) were added to the assay plate using the Kalypsis Pintool Robotic System equipped with 1536 pinheads.
4; Cells were then incubated for 24 hours at 37 degrees C prior to luminescence measurements.
5; In all cases, luminescence was measured using the Dual-Glo Luciferase Reporter Assay System (Promega) following the manufacturer's instructions.
6; Room temperature incubation.
7; Luminescence signal was obtained using the PerkinElmer ViewLux plate reader. Results were normalized to vehicle control (0% activity) and zero RLU (-100% activity).
Potency is read from the fitted curve at half-maximal effect.

| Compound | activity change, negative = inhibition | Potency |
| --- | --- | --- |
| COc1ccc(-c2cc(NCc3ccc(F)cc3)n3cnnc3n2)cc1 | -27.2% | – |
| O=S(=O)(c1ccc(Br)cc1)c1nnn2c1nc(N1CCOCC1)c1sccc12 | 7.1% | – |
| Cc1ccc(CCNC(=O)c2ccc(CNS(=O)(=O)c3ccc(C)cc3)cc2)cc1 | -5.53% | – |
| Cc1ccc(-n2nnnc2CNC(=O)c2ccccc2C)cc1C | 1.21% | – |
| O=C(COc1ccccc1)NCc1ccc2c(c1)CCN2C(=O)c1ccc(F)cc1 | -29.6% | – |
| COc1ccc(NC(=O)c2ccco2)cc1NC(=O)COc1ccc(C)c(C)c1 | -38.4% | – |
| CCOc1ccc(S(=O)(=O)c2cn(Cc3ccc(OC)cc3)c3ccc(F)cc3c2=O)cc1 | -19.5% | – |
| CCN1CCN(c2ncnc3c2cnn3-c2ccc(C)c(C)c2)CC1 | -8.96% | – |
| CCOc1ccc2nc(N3CCC(C(=O)Nc4cc(C)ccc4C)CC3)sc2c1 | 45.7% | – |
| CCOC(=O)c1c(C)oc2nc(C)nc(Nc3ccc(CC)cc3)c12 | -7.44% | – |
| COc1ccc(CCNC(=O)c2ccc(CSCc3ccc(C)cc3)o2)cc1OC | – | 25.1 µM (active) |
| O=C(Cn1c(=O)nc(-c2ccccc2)c2cc(Cl)ccc21)NCc1ccc(Cl)cc1 | -24% | – |
| CCc1ccc(NC(=O)CN2C(=O)CCSc3ccc(S(=O)(=O)N4CCCC4)cc32)cc1 | -29.8% | – |
| Cc1ccc(SCC(=O)Nc2ccc3oc(-c4ccccc4F)nc3c2)cc1 | 0% | – |
| CC(=O)N1CCCc2cc(S(=O)(=O)N3CCC(C(=O)NC4CCCCC4)CC3)ccc21 | -20.4% | – |
| O=S(=O)(c1ccccc1)c1nc(-c2ccc(Cl)cc2Cl)oc1N1CCCCC1 | -9.26% | – |
| CCOC(=O)c1cc2c(=O)n3ccccc3nc2n(CC2CCCO2)c1=NC(=O)c1ccc(C(C)(C)C)cc1 (centres undefined) | -8.51% | – |
| N#Cc1ccc(-c2cccs2)nc1SCc1ccc(Br)cc1 | 12.7% | – |
| COC(=O)c1sccc1S(=O)(=O)N(CC(=O)Nc1ccc(C)c(F)c1)c1ccc(C)c(C)c1 | -10.9% | – |
| CCOc1ccccc1N(CC)C(=O)Nc1cn(C)c(=O)c2ccccc12 | -16.3% | – |
| Cc1ccc(Cl)cc1N1CCN(S(=O)(=O)c2cc3[nH]c(=O)c(=O)[nH]c3cc2C)CC1 | -8.72% | – |
| O=C(NCc1ccc(F)cc1)c1ccc2nc(N3CCCCC3)sc2c1 | – | 8.91 µM (active) |
| Cc1ccc2nc(NC(=O)c3nc(SCc4ccccc4F)ncc3Cl)sc2c1 | -12.5% | – |
| COc1ccc(-c2noc(CSc3nc4ccc(C)cc4[nH]3)n2)cc1 | – | 28.2 µM (active) |
| CCOc1ccccc1NC(=O)CN1CCN(S(=O)(=O)c2ccc(Br)cc2)CC1 | -13.4% | – |

| Compound | activity change, negative = inhibition | Potency |
| --- | --- | --- |
| CC(=O)N1CCCc2cc(S(=O)(=O)N3CCCC(C(=O)N4CCN(c5cccc(Cl)c5)CC4)C3)ccc21 (centres undefined) | – | 7.08 µM (active) |
| COc1ccc(NC(=O)c2ccco2)cc1NC(=O)c1ccc(C#N)cc1F | -8.77% | – |
| CSc1ncc(C(=O)NCc2ccccc2Cl)c(C(F)(F)F)n1 | -7.35% | – |
| CCOc1ccc2nc(N3CCCC(C(=O)Nc4cc(C)ccc4C)C3)sc2c1 (centres undefined) | 38.3% | – |
| CC(C)c1ccc(NC(=O)c2cc(S(=O)(=O)N3CCc4ccccc4C3)ccc2F)cc1 | -20% | – |
| Cc1c(C(=O)Nc2cccc(Cl)c2)oc2ccc(S(=O)(=O)N3CCOCC3)cc12 | -4.7% | – |
| CCOc1ccc(NC(=O)C(=O)NCCc2csc3nc(-c4ccccc4F)nn23)cc1 | -5.73% | – |
| O=C(Nc1cccc(-c2nc3ccccc3o2)c1)c1cccc(Br)c1 | -18.9% | – |
| Cc1ccc2nc(-c3ccc(C)c(NC(=O)Cc4ccccc4)c3)oc2c1 | – | 12.6 µM (active) |
| COc1ccc(-c2noc(CSc3nc(C)cc(=O)[nH]3)n2)cc1OC | -20.2% | – |
| Cc1ccc(-c2nn(CCC(=O)Nc3ccc(Cl)c(Cl)c3)c(=O)c3ccccc23)cc1 | -9.37% | – |
| COc1ccc(-c2cccc(NS(=O)(=O)c3cc(C)c(OC)c(C)c3C)c2)nn1 | – | 11.2 µM (active) |
| Cc1ccc2nc(CNC(=O)c3ccccc3)[nH]c2c1 | 0% | – |
| COc1ccc(Cn2ccc3nc(C)c(C(=O)Nc4ccc(C)c(F)c4)cc3c2=O)cc1 | -9.53% | – |
| CCn1cc(C(=O)NCCc2ccccc2)c(=O)c2cc(S(=O)(=O)N3CCCCCC3)ccc21 | -17.5% | – |
| Cc1ccc(CNC(=O)CCc2c(C)nc3nc(CNC(=O)OC(C)(C)C)nn3c2C)cc1 | -20.6% | – |
| CCc1nn(CC(=O)NCC(C)c2ccccc2)c(=O)c2cc3occc3n12 (centres undefined) | 1.38% | – |
| CCOC(=O)c1ccc(NC(=O)C2CC(=O)N(c3ccc(C(C)C)cc3)C2)cc1 (centres undefined) | 4.03% | – |
| COc1cccc(NC(=O)Cn2c(=O)cc(C)c3c(C)nn(-c4cccc(F)c4)c32)c1 | 33.6% | – |
| CCOC(=O)C1CCN(C(c2ccc(F)cc2)c2sc3nc(-c4ccco4)nn3c2O)CC1 (centres undefined) | 18.8% | – |
| Cc1cc(C)cc(NC(=O)CSc2oc(-c3ccccc3)nc2S(=O)(=O)c2ccc(Cl)cc2)c1 | -14.6% | – |
| COc1ccc(OC)c2sc(N3CCN(C(=O)C4COc5ccccc5O4)CC3)nc12 (centres undefined) | 0.0158% | – |
| Cc1ccc(-n2cnc3cc(C(=O)NCCC4=CCCCC4)ccc32)cc1Cl | -5.68% | – |
| O=C(NCc1ccccc1)c1ccc2c(c1)nc1n2CCCCC1 | 18.7% | – |
